This note sets out measurements from PMC7819943, “Rice protein-binding microarrays: a tool to detect cis-acting elements near promoter regions in rice”.

The full ranking holds about 39,000 sequences; the median of “fluorescence intensity (a.u.)” is about 4,300, and the highest 2% start at about 39,000. The list comes from a sample in which the highest values are over-represented; it also holds similar and randomly drawn sequences.

The test has as its target T1, OsSMF1 (Oryza sativa, UniProt Q6ZLB0 1-436).
T1 sequence: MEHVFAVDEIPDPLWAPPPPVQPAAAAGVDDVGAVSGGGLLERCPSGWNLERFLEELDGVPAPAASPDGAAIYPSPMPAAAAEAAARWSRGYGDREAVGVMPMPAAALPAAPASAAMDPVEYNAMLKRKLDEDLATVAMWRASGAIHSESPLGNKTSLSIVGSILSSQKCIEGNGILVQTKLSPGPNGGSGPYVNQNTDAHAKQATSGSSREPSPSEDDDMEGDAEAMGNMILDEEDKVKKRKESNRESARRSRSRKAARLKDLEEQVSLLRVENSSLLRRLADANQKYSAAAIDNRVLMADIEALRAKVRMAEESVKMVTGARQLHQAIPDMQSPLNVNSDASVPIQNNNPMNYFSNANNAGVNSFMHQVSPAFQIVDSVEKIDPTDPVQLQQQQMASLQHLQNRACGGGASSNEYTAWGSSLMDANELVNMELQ
Put plainly: protein-binding microarray (RPBM); PBS, 2% BSA, 51.3 ng/ul salmon testes DNA, 50 uM zinc acetate, 200 nM TF, 25 C, 1 h; high values mean tight binding. Particulars: protein: recombinant; tags: N-terminal polyhistidine and DsRed monomer fusion (pET32a); chain copies: 2; label: CyDye5-dUTP incorporated in the synthesized complementary strand; 3' TTTTT single-stranded linker to array surface; dsDNA, one strand shown. The essentials:
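Transcription factors were made in E. coli BL21-CodonPlus as N-terminal fusions to a polyhistidine tag and DsRed, then purified on Ni–NTA. After primer extension with Cy5-dUTP and blocking with 2% BSA, a custom Agilent array was exposed for 1 h at 25 °C to 200 nM protein in PBS, 2% BSA, salmon testes DNA and 50 µM zinc acetate. Washed arrays were scanned on an Axon 4000B, and the binding signal is per-feature fluorescence intensity in arbitrary units.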
Consider “ATACTAATAGTATAGTAAGCAACTATTGTATGAATTGGCTCGGAGTCACCTAGTGCAG”, for which the binding signal is 3740 fluorescence intensity (a.u.).
For “CACACATTCGCACCGCCGACGCCGAACAGAACAACAACAACGGAGTCACCTAGTGCAG”, the binding signal is 64700 fluorescence intensity (a.u.).
Take “TCGTCCGATCCCCTAGCGTGGCCACCGATCCGCCCGTCCCCGGAGTCACCTAGTGCAG”: the binding signal was 3230 fluorescence intensity (a.u.).
Turning to “TTGGCGTGTGTGCAGCATTTGCGGCGGCGGCTGAGAAAGACGGAGTCACCTAGTGCAG”, the binding signal was 31100 fluorescence intensity (a.u.).
For the sequence “CGCTGCTGCCGTCACAGAAGGTGCTGACATGGCCTGGGGTCGGAGTCACCTAGTGCAG”, the binding signal is 7520 fluorescence intensity (a.u.).
Next, “AGATGGGAAATAAAGGGTGGTGACATGGCACACTGACATGCGGAGTCACCTAGTGCAG”: 10800 fluorescence intensity (a.u.); “CGGTGGTTTTGGCTGACGTGGCACCTATGTGGCAAATTTGCGGAGTCACCTAGTGCAG”: 7870 fluorescence intensity (a.u.).
For “AGAAGTATTTCTGCGTCATTGTTGGAAATTATATTTCTAGCGGAGTCACCTAGTGCAG” the value was 3650 fluorescence intensity (a.u.); for “CGCACCCGCACAGCACCACACCACCTGCCTAGCGCCAAGCCGGAGTCACCTAGTGCAG”, 3560 fluorescence intensity (a.u.); for “GTTGCAGAGCAGCTCGCGCCGCGCGCGTACACTCGCTTTGCGGAGTCACCTAGTGCAG”, 6780 fluorescence intensity (a.u.).
Take “ACCACCCGAGACGCGACGTGGCGGCGGGCATGCAGCACCCCGGAGTCACCTAGTGCAG”: the binding signal is 5050 fluorescence intensity (a.u.).
Turning to “GCAATCTTTGCCTTGGTCCTCTTGAAGTCTTTGGCGGTATCGGAGTCACCTAGTGCAG”, the binding signal is 27700 fluorescence intensity (a.u.).
Next, “ACCACACCATCGAACATGGTGTAGCTCACGGTAGTCCCAACGGAGTCACCTAGTGCAG”: 41000 fluorescence intensity (a.u.); “GATCACTGTACTGTACAGAGGCTAGCTCTAGCTAGGTAGCCGGAGTCACCTAGTGCAG”: 26000 fluorescence intensity (a.u.).
Next, “TCTAACCCCGCCTGCAGATCCGCTCCATCGATTCCCTCCCCGGAGTCACCTAGTGCAG”: 31700 fluorescence intensity (a.u.).
Next, “TCTTTTGGTGGTTTCAGAAGCGGTTTTATCCTACGTGACACGGAGTCACCTAGTGCAG”: 4530 fluorescence intensity (a.u.).
For “TCTCCCTCTACCTCGACGTCATCAACCTCTTCCTCTCCCTCGGAGTCACCTAGTGCAG”, the binding signal was 11000 fluorescence intensity (a.u.).
For “CGGTGGCAGCCCGGCGGCGTGGAGCGCGCTGCTTAGCGCGCGGAGTCACCTAGTGCAG” the value was 53600 fluorescence intensity (a.u.).
For “GGGATAAAGAGAGGATGACACGTGGGACCCACATGTCAGCCGGAGTCACCTAGTGCAG” the value was 12400 fluorescence intensity (a.u.); for “GGCAGGCTTGCACACAGGTGCAAAGATACGTGTGGCAGACCGGAGTCACCTAGTGCAG”, 3240 fluorescence intensity (a.u.); for “CGCGCCGTCGTCCAGCCACCGTCACGCCGCGCGGGGCGCCCGGAGTCACCTAGTGCAG”, 3830 fluorescence intensity (a.u.).
For “CTCACCACCACCGTCGTCATCGTCGTCGTCACCCTCCTCCCGGAGTCACCTAGTGCAG”, the binding signal is 6620 fluorescence intensity (a.u.).
For the sequence “AAAGTTTCATGCCTGAGATGTTATGTTACGTGTCTATCCACGGAGTCACCTAGTGCAG”, the binding signal was 7680 fluorescence intensity (a.u.).
For “TCCCTTGGCAGTATAGGTGGGTGGTTTTGCTTACGTGGCACGGAGTCACCTAGTGCAG” the value was 40000 fluorescence intensity (a.u.); for “GACACATGAGGGCCCACATGTCATACATTGTGAATGACACCGGAGTCACCTAGTGCAG”, 3900 fluorescence intensity (a.u.).
“GTACTCCGTACTAGTAGTGGCACTCAATGTTCGGTATCTGCGGAGTCACCTAGTGCAG”: the binding signal was 50200 fluorescence intensity (a.u.).
Next, “TGGGCCGTGATTGAGGCCTATATATACGTGGCCTGACAAACGGAGTCACCTAGTGCAG”: 4000 fluorescence intensity (a.u.); “CGTCCACCGCGCCGCCGCCGCCCTCCGTCACGCGCGCGCTCGGAGTCACCTAGTGCAG”: 3270 fluorescence intensity (a.u.).
For “CCAACGTCGTACATCCCTCCACGTCATCGATCCGCGCCGCCGGAGTCACCTAGTGCAG”, the binding signal is 35200 fluorescence intensity (a.u.).
For the sequence “GTGCCATCTAAGCGTCACGTCAAACACCACATACCAGGTCCGGAGTCACCTAGTGCAG”, the binding signal was 3140 fluorescence intensity (a.u.).
Next, “GGGCAGCGTGTACAAGCCGGACAACGTGTCGCCGCCGGAGCGGAGTCACCTAGTGCAG”: 3340 fluorescence intensity (a.u.); “GCTCCTCCCGTGCCGCCGCCGTCTCGCGCCAGTGCGTCTCCGGAGTCACCTAGTGCAG”: 3330 fluorescence intensity (a.u.); “CTCTCTCTCTCTCTCTCTCTCTCTCTTGCCATTTAAAAGACGGAGTCACCTAGTGCAG”: 4760 fluorescence intensity (a.u.).
Next, “CATCGGACGGCCCATGTAGCCCAACTCCTCCGCTGCCACGCGGAGTCACCTAGTGCAG”: 3410 fluorescence intensity (a.u.); “TGGGTTGAATATGAGCTTGAATATTGGTGGAGTGATACATCGGAGTCACCTAGTGCAG”: 3240 fluorescence intensity (a.u.).
For “AAGCACTCCAAACTGCAACGATTATATCAATAAAATAAAACGGAGTCACCTAGTGCAG” the value was 39000 fluorescence intensity (a.u.).
On to “ACTGCTCACGCCTTAACTGCGCGTCTTAAGGTGGCGTGGCCGGAGTCACCTAGTGCAG”, for which the binding signal was 4310 fluorescence intensity (a.u.).
Next, “AAGGTAGAGTCAAATAGAAGCTCTATATCATGTAGACACTCGGAGTCACCTAGTGCAG”: 3360 fluorescence intensity (a.u.); “ATGCTATATAAATGCCACGTTGTGCGAAGACCAAGTCAACCGGAGTCACCTAGTGCAG”: 3510 fluorescence intensity (a.u.); “TCGAAAACTTTTCAGCCACGTGATGTTGGCAATCGCTGTTCGGAGTCACCTAGTGCAG”: 7190 fluorescence intensity (a.u.).
For “CCACCTAACACTAATCAACCAGTCAACCACCACATCTTCCCGGAGTCACCTAGTGCAG” the value was 3820 fluorescence intensity (a.u.); for “TCGACCCACCGTCTGCCACGTCAGCTTGCCGCCCACCAATCGGAGTCACCTAGTGCAG”, 28900 fluorescence intensity (a.u.).
“GCGTGGGGCGCCGGTGGCGGAGGGTGGGGACGACAACCAGCGGAGTCACCTAGTGCAG”: the binding signal is 65500 fluorescence intensity (a.u.).
